Data: PubChem BioAssay
Results filed as inconclusive are left out. Active and inactive are the calls of the source.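 Rule for the calls, unless noted: active = cell viability at or below a set limit in both duplicate runs, the limit being the all-compound median minus 4 SD (cut at about 23% in these data, passing the limit was not always enough); inconclusive = no clear call, values can overlap the other calls; inactive = the rest.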

Experiments:
[1] = Her2 expression decrease, cell viability multiplex – SKBR3 breast tumor cells, AlphaScreen, ATP viability, primary screen (AID 461;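 active = Her2 level under about 52% in both replicate screens, with viability over 70% of control, limit read from the data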;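 for Her2 level: lower value means less Her2 protein in the cells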;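 for viability: percent of carrier control wells set as 100% viability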); conditions: SKBR3 Her2 protein level, 18-24 h, measured here: SKBR3 viability, ATP luminescence, at 10 µM
[2] = molecular target: Receptor tyrosine-protein kinase erbB-2 (Homo sapiens) (UniProt P04626); experiment: as above; conditions: 18-24 h, at 10 µM, stronger effect = lower value
Chain of Receptor tyrosine-protein kinase erbB-2 (Homo sapiens) (P04626 whole entry, looked up): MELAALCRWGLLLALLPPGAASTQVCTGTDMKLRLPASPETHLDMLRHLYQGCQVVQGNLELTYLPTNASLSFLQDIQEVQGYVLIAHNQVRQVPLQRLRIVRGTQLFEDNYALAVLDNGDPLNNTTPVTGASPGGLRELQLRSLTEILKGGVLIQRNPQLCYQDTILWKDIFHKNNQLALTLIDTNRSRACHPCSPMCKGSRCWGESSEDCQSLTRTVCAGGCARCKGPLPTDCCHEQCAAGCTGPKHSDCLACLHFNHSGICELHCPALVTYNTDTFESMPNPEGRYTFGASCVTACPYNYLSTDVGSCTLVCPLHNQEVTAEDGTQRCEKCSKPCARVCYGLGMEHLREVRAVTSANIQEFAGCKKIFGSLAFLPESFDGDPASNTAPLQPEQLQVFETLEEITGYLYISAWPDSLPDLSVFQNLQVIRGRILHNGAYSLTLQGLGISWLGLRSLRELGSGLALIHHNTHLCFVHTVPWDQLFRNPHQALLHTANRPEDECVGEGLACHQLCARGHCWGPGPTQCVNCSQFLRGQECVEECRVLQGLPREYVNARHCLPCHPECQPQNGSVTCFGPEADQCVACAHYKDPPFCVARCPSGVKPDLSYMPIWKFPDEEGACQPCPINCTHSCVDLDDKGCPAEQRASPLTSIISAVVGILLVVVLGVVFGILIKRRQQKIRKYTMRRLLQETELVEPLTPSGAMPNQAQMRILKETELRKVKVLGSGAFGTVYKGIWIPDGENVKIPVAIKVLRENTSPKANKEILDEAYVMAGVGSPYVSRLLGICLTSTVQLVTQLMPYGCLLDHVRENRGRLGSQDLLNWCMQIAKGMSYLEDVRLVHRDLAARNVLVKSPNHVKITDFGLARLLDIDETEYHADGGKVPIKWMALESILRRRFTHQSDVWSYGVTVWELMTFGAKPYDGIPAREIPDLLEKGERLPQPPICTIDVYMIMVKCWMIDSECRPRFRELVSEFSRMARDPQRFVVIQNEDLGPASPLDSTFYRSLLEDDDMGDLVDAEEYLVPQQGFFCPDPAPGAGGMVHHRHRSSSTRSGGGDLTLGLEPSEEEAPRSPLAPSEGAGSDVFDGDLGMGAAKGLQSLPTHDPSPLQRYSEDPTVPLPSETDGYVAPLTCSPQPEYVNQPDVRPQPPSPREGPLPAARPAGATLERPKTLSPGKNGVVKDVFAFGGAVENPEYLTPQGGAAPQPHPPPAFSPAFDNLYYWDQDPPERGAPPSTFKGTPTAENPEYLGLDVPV

[3] = reduced viability of SK-BR-3 breast cancer cells – cell-based, 24 h, human, pilot screen (AID 572;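 active = viability at or below 10% of carrier control in both of two separate runs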;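 note: compound exposure lasted between 18 and 24 h rather than exactly 24 h; 100% = carrier-treated control wells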); conditions: SK-BR-3 viability, CellTiter-Glo luminescence, at 10 µM, stronger effect = lower value
[4] = HUVEC growth inhibition – cell-based, human, primary screen (AID 575;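 active = viability at or below 30% in both replicate assays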;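 note: 100% = median of untreated cell wells with 0.1% DMSO on each plate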); conditions: HUVEC proliferation, CellTiter-Glo luminescence, 72 h; at 10 µM; stronger effect = lower value
[5] = H69AR cell proliferation blockers – human, duplicate replicates, primary screen (AID 580;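 active = viability at or under a set limit in both replicates, limit being median viability minus 3 SD, cut at about 48% in these data, passing the limit was not always enough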;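 note: 100% = mean luminescence of untreated wells and 0% = no signal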); conditions: H69AR lung tumor cells viability, ATP luminescence, 72 h; at 10 µM; stronger effect = lower value
[6] = MRP1 drug-resistance reversers in H69AR cells – cell-based, doxorubicin co-treatment, pilot screen (AID 601;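 active = viability loss from added drug above about 55%, and viability with drug at most 40%, in both replicates, limit read from the data, passing the limit was not always enough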); conditions: CellTiter-Glo, 72 h, at 10 µM; for differential viability (reversal): stronger effect = higher value
[7] = yeast transport mutant growth inhibition pilot in 384-well plates, post-Golgi transport modulator project (AID 636; in the data active = inhibition above about 31%); conditions: absorbance 615 nm, about 18 h, stronger effect = higher value
[8] = growth suppression of yeast trafficking mutant, preliminary HTS, modulators of trafficking downstream of Golgi apparatus project, 1536-format plate, OD 615 nm (AID 637; in the data active = inhibition above about 30%); conditions: yeast transport mutant growth, absorbance 615 nm, 18 h; stronger effect = higher value
[9] = S. cerevisiae growth inhibition in permissive medium (OD615), pilot counter-assay for S. cerevisiae lifespan shortening project, permissive growth control (AID 705;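 active = growth inhibition above 25% in both replicates, a cutoff set 3 SD above the mean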); conditions: OD615, 24 h, at 10 µM, stronger effect = higher value
[10] = S. cerevisiae growth inhibition in restrictive medium, OD615, pilot screen, restrictive growth control, yeast lifespan reduction project (AID 706;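 active = growth inhibition above a set limit, 3 SD over mean compound inhibition, in both replicates, cut at about 43% in these data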;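 note: modified DeaD lifespan yeast strain shifted to restrictive glucose medium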); conditions: OD615, 48 h, at 10 µM, stronger effect = higher value
[11] = doxorubicin toxicity protection in MRP-1 cells – H69AR cells, CellTiter-Glo, duplicate, MRP-1 activator project, pilot screen (AID 807;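 active = viability increase at or above a cutoff of the median across tested compounds plus 3 SD, cut at about 8.5% in these data, passing the limit was not always enough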;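 note: compound pretreatment 18-22 h then 72 h combined with doxorubicin; 0% = doxorubicin alone and 100% = vehicle without doxorubicin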); conditions: H69AR viability with doxorubicin, CellTiter-Glo luminescence; at 10 µM; stronger effect = higher value
[12] = viability of HCT116 without oncogenic beta-catenin – human colon tumor cells, pilot screen (AID 823); conditions: HCT116 beta-catenin knockout viability, CellTiter-Glo, 60 h; at 10 µM; stronger effect = lower value;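 note: 0% = wells killed by 20 µM Hyamine and 100% = untreated DMSO cell wells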
[13] = viability of PTEN-null HCT116 cells – cell-based, HCT116 clonal line, CellTiter-Glo, pilot screen (AID 824;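 active = viability at or below 27.92% in each of two runs, the all-compound median minus 4 SD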;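 note: 0% = 20 µM Hyamine control and 100% = vehicle cell control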); conditions: HCT116 PTEN-deleted viability, 60 h, at 10 µM, stronger effect = lower value
[14] = RAM pathway blockade in budding yeast – dse1pr::URA3 reporter, 5-FOA selection, pilot screen (AID 869;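 active = inhibition over a set limit, the all-compound mean plus 3 SD, in both replicate runs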;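 note: 0% = DMSO wells with no growth and 100% = 10 µM 1-NA-PP1 with full growth; RAM network block rescues cells from 5-FOA so hits raise OD615 growth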); conditions: S. cerevisiae dse1pr::URA3 5-FOA growth, OD615, 2 d; at 10 µM; stronger effect = higher value; strain carries analog-sensitive mutant Cbk1 kinase
[15] = RAM signaling pathway blockade in yeast – S. cerevisiae, Pdr1DBD-CYC8 efflux-inhibited sensitized strain, primary screen (AID 1298;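 active = RAM network inhibition above 8.4% in each of two replicates, 3 SD over the compound average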;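 note: 0% = DMSO untreated cells without growth and 100% = 10 µM 1-NA-PP1 full growth; higher means more yeast growth rescued from 5-FOA killing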); conditions: S. cerevisiae cbk1-as DSE1-URA3 strain, 5-FOA growth OD615, 2 d; at 50 µM; stronger effect = higher value
[16] = H69AR cells + 2 uM doxorubicin, measured here: viability with 2 uM doxorubicin, stronger effect = lower value
[17] = H69AR cells, compound alone cytotoxicity

Row | Compound | viability [1] [%] | Her2 level [2] | viability [3] | viability [4] | viability [5] | differential viability (reversal) ([6]; H69AR cells + 2 uM doxorubicin) | viability [6, 16] [%] | viability [6, 17] [%] | inhibition [7] | inhibition [8] | growth inhibition [9] | growth inhibition [10] | viability increase [11] | viability [12] | viability [13] | inhibition [14] | RAM network inhibition [15]
1 | COc1cccc(-n2c(SCC(=O)Nc3cc(C)on3)nc3c([nH]c4ccccc43)c2=O)c1 | 76 | 90.5% (inactive) | 76% (inactive) | 61.5% (inactive) | 66.4% (inactive) | -16.2% (inactive) | 82.6 | 66.4 | -4.53% (inactive) | -0.67% (inactive) | -3.05% (inactive) | -0.53% (inactive) | -4.78% (inactive) | 82% (inactive) | 73.8% (inactive) | 2.33% (inactive) | 1.62% (inactive)
2 | Cn1c(=O)c2c(nc(CN3CCN(Cc4ccccc4)CC3)n2Cc2cccc(Cl)c2)n(C)c1=O | 93.5 | 81.5% (inactive) | 93.5% (inactive) | 69.9% (inactive) | 57.7% (inactive) | 36.9% (inactive) | 20.9 | 57.7 | -6.67% (inactive) | 5.5% (inactive) | 3.47% (inactive) | -0.975% (inactive) | -2.86% (inactive) | 60.8% (inactive) | 58.7% (inactive) | 1% (inactive) | 4.53% (inactive)
3 | COc1ccc(CCNC(=O)c2cc3sc(Cl)cc3n2C)cc1OC | 89.5 | 94% (inactive) | 89.5% (inactive) | 98.3% (inactive) | 90.7% (inactive) | -3.9% (inactive) | 94.6 | 90.7 | -3.59% (inactive) | -8% (inactive) | -5.07% (inactive) | 12.9% (inactive) | 3.32% (inactive) | 65.2% (inactive) | 77.3% (inactive) | 0.605% (inactive) | 1.25% (inactive)
4 | CCCCN(CC)CCCNC(=O)c1cc2c(=O)n(C)c3ccccc3c2n1C | 76 | 77% (inactive) | 76% (inactive) | 67.5% (inactive) | 70.1% (inactive) | -0.115% (inactive) | 70.2 | 70.1 | -2.05% (inactive) | -2% (inactive) | -8.88% (inactive) | -1.18% (inactive) | -7.73% (inactive) | 55.8% (inactive) | 54.6% (inactive) | -0.01% (inactive) | 1.02% (inactive)
5 | Cc1cc(C)nc(NC(=O)c2cnc3sccn3c2=O)n1 | 106 | 88.5% (inactive) | 106% (inactive) | 90.5% (inactive) | 96.5% (inactive) | -8.39% (inactive) | 105 | 96.5 | -4.67% (inactive) | 4.5% (inactive) | -12.5% (inactive) | -10.7% (inactive) | -1.3% (inactive) | 97.7% (inactive) | 98.3% (inactive) | 0.9% (inactive) | 0.52% (inactive)
6 | Cc1c(NC(=O)c2ccc(Br)o2)c(=O)n(-c2ccccc2)n1C | 91 | 96% (inactive) | 91% (inactive) | 89.2% (inactive) | 91.2% (inactive) | 5.07% (inactive) | 86.1 | 91.2 | -5.06% (inactive) | -1.67% (inactive) | -11.6% (inactive) | -4.15% (inactive) | 0.9% (inactive) | 97.7% (inactive) | 103% (inactive) | 1.59% (inactive) | 2.23% (inactive)
7 | Cc1cc2ccccc2n1CCNC(=O)C1CC1 | 89.5 | 81% (inactive) | 89.5% (inactive) | 89.8% (inactive) | 88.1% (inactive) | -5.55% (inactive) | 93.6 | 88.1 | -4.8% (inactive) | 4.67% (inactive) | -2.51% (inactive) | 1.02% (inactive) | -0.53% (inactive) | 98.3% (inactive) | 101% (inactive) | 0.66% (inactive) | 2.78% (inactive)
8 | CCCn1c(OC)nc2c1c(=O)n(C)c(=O)n2C | 89.5 | 88.5% (inactive) | 89.5% (inactive) | 83.2% (inactive) | 94.4% (inactive) | 0.235% (inactive) | 94.1 | 94.4 | -2.53% (inactive) | -2.5% (inactive) | -10.7% (inactive) | -9.12% (inactive) | 0.06% (inactive) | 107% (inactive) | 97% (inactive) | 2.22% (inactive) | 2.06% (inactive)
9 | Cc1ccc(CCP(=O)(O)CN2CCOCC2)cn1 | 85 | 87.5% (inactive) | 85% (inactive) | 101% (inactive) | 104% (inactive) | 12.3% (inactive) | 91.4 | 104 | -7.57% (inactive) | 3.61% (inactive) | -11.9% (inactive) | -9.14% (inactive) | 0.51% (inactive) | 89.2% (inactive) | 92.3% (inactive) | 0.17% (inactive) | -0.42% (inactive)
10 | CCOC(=O)C1=C(C)N(C)C(=O)NC1c1cccc(O)c1 (stereo not given) | 102 | 85% (inactive) | 102% (inactive) | 90.1% (inactive) | 86.9% (inactive) | -13.7% (inactive) | 101 | 86.9 | -0.9% (inactive) | -6.5% (inactive) | -6.63% (inactive) | 4.03% (inactive) | -0.55% (inactive) | 99.2% (inactive) | 95.9% (inactive) | -0.435% (inactive) | -0.57% (inactive)
